In PubChem BioAssay (NCI):
This is part of a sample that, as a whole, favours compounds with a hit. Of some 83,000 tested, about 20% had one in any assay.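 Note: values are percent growth. 100 is the growth of untreated cells, values between 100 and 0 indicate rising inhibition; between -100 and 0 indicates cell death.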 Active and inactive are the calls of the source. The calls were made as follows: active = growth percent below 10; inactive = the rest.

Assays:
Experiment in all cases: NCI-60 one-dose screen, 48 h (100 = growth as untreated, 0 = no growth, -100 = all killed)
SK-MEL-2 melanoma = conditions: 10 µM unless noted
EKVX NSCLC = conditions: 10 µM unless noted
SN12C renal = conditions: 10 µM unless noted
UO-31 renal = conditions: 10 µM unless noted
ACHN renal = conditions: 10 µM unless noted
CAKI-1 renal = conditions: 10 µM unless noted
A498 renal = conditions: 10 µM unless noted
CCRF-CEM leukemia = conditions: 10 µM unless noted
MOLT-4 leukemia = conditions: 10 µM unless noted
SR leukemia = conditions: 10 µM unless noted
RPMI-8226 leukemia = conditions: 10 µM
OVCAR-8 ovarian = conditions: 10 µM unless noted
OVCAR-5 ovarian = conditions: 10 µM unless noted
OVCAR-4 ovarian = conditions: 10 µM unless noted
SK-OV-3 ovarian = conditions: 10 µM
IGROV1 ovarian = conditions: 10 µM unless noted
OVCAR-3 ovarian = conditions: 10 µM unless noted
NCI/ADR-RES ovarian = conditions: 10 µM unless noted
HS 578T breast = conditions: 10 µM unless noted
TK-10 renal = conditions: 10 µM unless noted

Measured: growth

O=C(C[Si](CC(=O)c1cccc(C(F)(F)F)c1)CC(=O)c1cccc(C(F)(F)F)c1)c1cccc(C(F)(F)F)c1
inactive: SK-MEL-2 melanoma 94.1% | EKVX NSCLC 36.7% | SN12C renal 69.5% | UO-31 renal 31.4% | ACHN renal 79.1% | CAKI-1 renal 41.7% | A498 renal 60.4% | CCRF-CEM leukemia 14.4% | OVCAR-8 ovarian 90.9% | OVCAR-5 ovarian 91.4% | OVCAR-4 ovarian 88.3% | SK-OV-3 ovarian 98.3% | IGROV1 ovarian 48.3% | OVCAR-3 ovarian 37.8% | NCI/ADR-RES ovarian 78.4%
active: MOLT-4 leukemia -19.2% | SR leukemia 5.27% | RPMI-8226 leukemia 4.44%

COc1cc2cc(Oc3ccc(NC(=O)Nc4ccc(Cl)c(C(F)(F)F)c4)cc3)c(C)nc2cc1OCCN1CCCCC1
active: SN12C renal -84.7% | UO-31 renal -90.1% | ACHN renal -100% | CCRF-CEM leukemia 3.86% | MOLT-4 leukemia -37.2% | SR leukemia -15.9% | OVCAR-8 ovarian -34.4% | OVCAR-4 ovarian -4.36% | IGROV1 ovarian -47.2% | OVCAR-3 ovarian -82.8% | HS 578T breast -44.5% | NCI/ADR-RES ovarian 3.87%
inactive: SK-MEL-2 melanoma 95.3% | EKVX NSCLC 15.8% | CAKI-1 renal 15.4% | A498 renal 64.2% | OVCAR-5 ovarian 67.1%

CCOC(=O)c1cnn(CC(O)c2ccc(F)cc2)c1NC(=O)Nc1ccccc1F (centres undefined)
inactive: SK-MEL-2 melanoma 111% | EKVX NSCLC 101% | SN12C renal 106% | UO-31 renal 71.5% | ACHN renal 98.3% | CAKI-1 renal 83.7% | CCRF-CEM leukemia 96.9% | MOLT-4 leukemia 91.8% | SR leukemia 105% | RPMI-8226 leukemia 82.9% | OVCAR-8 ovarian 104% | OVCAR-5 ovarian 101% | OVCAR-4 ovarian 81.7% | IGROV1 ovarian 101% | OVCAR-3 ovarian 107% | HS 578T breast 97.3% | NCI/ADR-RES ovarian 101%

Nc1nc(-c2ccnc(Cl)c2)nn1-c1nc2ccccc2s1
inactive: SK-MEL-2 melanoma 108% | EKVX NSCLC 96.5% | SN12C renal 101% | UO-31 renal 87% | ACHN renal 96.9% | CAKI-1 renal 95% | A498 renal 96.2% | CCRF-CEM leukemia 101% | MOLT-4 leukemia 119% | SR leukemia 120% | OVCAR-8 ovarian 102% | OVCAR-5 ovarian 95.9% | OVCAR-4 ovarian 102% | IGROV1 ovarian 99.1% | OVCAR-3 ovarian 114% | HS 578T breast 96.8% | NCI/ADR-RES ovarian 104%

O=c1c2c(=NCCN3CCCC3)cc3c(=O)n(CCCN4CCOCC4)c(=O)c4ccc(c(O)n1CCCN1CCOCC1)c2c4-3
inactive: SR leukemia 13.5% | OVCAR-8 ovarian 11.9%
active: SK-MEL-2 melanoma -27.2% | EKVX NSCLC -12.8% | SN12C renal 4.69% | UO-31 renal 0.795% | ACHN renal 2.23% | CAKI-1 renal 8.73% | A498 renal -78.9% | CCRF-CEM leukemia 1.35% | MOLT-4 leukemia 2.58% | OVCAR-5 ovarian -10.9% | OVCAR-4 ovarian -49.1% | IGROV1 ovarian 2.41% | OVCAR-3 ovarian -8.68% | HS 578T breast -13.9% | NCI/ADR-RES ovarian -2.98%

O=c1[nH]c(=O)n(Cc2ccc(F)cc2)cc1F
inactive: SK-MEL-2 melanoma 111% [50 µM] | EKVX NSCLC 105% [50 µM] | SN12C renal 99.8% [50 µM] | UO-31 renal 89.4% [50 µM] | ACHN renal 105% [50 µM] | CAKI-1 renal 95.3% [50 µM] | A498 renal 92.1% [50 µM] | CCRF-CEM leukemia 104% [50 µM] | MOLT-4 leukemia 96% [50 µM] | SR leukemia 93.5% [50 µM] | OVCAR-8 ovarian 94.2% [50 µM] | OVCAR-5 ovarian 104% [50 µM] | OVCAR-4 ovarian 108% [50 µM] | IGROV1 ovarian 108% [50 µM] | OVCAR-3 ovarian 116% [50 µM] | HS 578T breast 104% [50 µM] | NCI/ADR-RES ovarian 113% [50 µM]

Cc1ccccc1-n1nnc(C(=O)Nc2ccc(-c3ccccc3)cn2)c1C
active: MOLT-4 leukemia 8.31% [50 µM]
inactive: SK-MEL-2 melanoma 42% [50 µM] | EKVX NSCLC 34.8% [50 µM] | SN12C renal 64.4% [50 µM] | UO-31 renal 38.8% [50 µM] | ACHN renal 46% [50 µM] | CAKI-1 renal 31.1% [50 µM] | A498 renal 61.2% [50 µM] | CCRF-CEM leukemia 51.8% [50 µM] | SR leukemia 16% [50 µM] | OVCAR-8 ovarian 41.2% [50 µM] | OVCAR-5 ovarian 87.1% [50 µM] | OVCAR-4 ovarian 11.5% [50 µM] | IGROV1 ovarian 71% [50 µM] | OVCAR-3 ovarian 68.8% [50 µM] | HS 578T breast 90% [50 µM] | NCI/ADR-RES ovarian 33.3% [50 µM]

c1ccc2cc(-c3n(Cc4ccc5ccccc5n4)c4ccccc4[n+]3Cc3ccc4ccccc4n3)ccc2c1
inactive: NCI/ADR-RES ovarian 58.6%
active: SK-MEL-2 melanoma -42.9% | EKVX NSCLC 4.21% | SN12C renal 0.451% | UO-31 renal -14.3% | ACHN renal 7.63% | CAKI-1 renal -47.6% | A498 renal -22.3% | CCRF-CEM leukemia 8.55% | MOLT-4 leukemia -32.8% | SR leukemia -24.5% | OVCAR-8 ovarian -0.932% | OVCAR-5 ovarian 8.83% | OVCAR-4 ovarian 4.26% | IGROV1 ovarian -51% | OVCAR-3 ovarian -18.9% | HS 578T breast -9.29%

CCN(CC)CCCNc1ccc(C)c2sc3ccccc3c(=O)c12
inactive: SK-MEL-2 melanoma 94% | EKVX NSCLC 87.9% | SN12C renal 40.5% | UO-31 renal 44.7% | ACHN renal 20.9% | CAKI-1 renal 64.6% | CCRF-CEM leukemia 21.8% | RPMI-8226 leukemia 15.4% | OVCAR-8 ovarian 43.2% | OVCAR-5 ovarian 56.4% | OVCAR-4 ovarian 64.8% | SK-OV-3 ovarian 56.2% | IGROV1 ovarian 51.9% | OVCAR-3 ovarian 68.5% | NCI/ADR-RES ovarian 58.4%

CSc1ccc(OC(C)=O)cc1C
inactive: SK-MEL-2 melanoma 92.7% | SN12C renal 104% | UO-31 renal 77.2% | TK-10 renal 91.1% | ACHN renal 98% | CAKI-1 renal 96.4% | A498 renal 86.3% | CCRF-CEM leukemia 88.5% | MOLT-4 leukemia 89.6% | SR leukemia 95.7% | RPMI-8226 leukemia 101% | OVCAR-8 ovarian 100% | OVCAR-5 ovarian 99.4% | OVCAR-4 ovarian 99.6% | SK-OV-3 ovarian 95% | IGROV1 ovarian 103% | OVCAR-3 ovarian 106% | HS 578T breast 103%

CC1(C)N=C(N)N=C(N)N1c1cccc(OCCOc2cccc([N+](=O)[O-])c2)c1
inactive: SK-MEL-2 melanoma 39.4% | SN12C renal 28.8% | UO-31 renal 78.4% | TK-10 renal 71.8% | ACHN renal 89.9% | CAKI-1 renal 90.1% | A498 renal 91% | CCRF-CEM leukemia 29.7% | MOLT-4 leukemia 26% | SR leukemia 15.9% | RPMI-8226 leukemia 52.4% | OVCAR-8 ovarian 105% | OVCAR-5 ovarian 32% | OVCAR-4 ovarian 81.3% | SK-OV-3 ovarian 70% | IGROV1 ovarian 29.7% | OVCAR-3 ovarian 45.3% | HS 578T breast 82%

COc1ccc(-c2c3c(N)c4c(nc3nc3c2c(C)nn3-c2ccccc2)CCCC4)cc1
active: SR leukemia -25.8% | RPMI-8226 leukemia -37.5%
inactive: SK-MEL-2 melanoma 101% | SN12C renal 93.4% | UO-31 renal 68.9% | TK-10 renal 86.8% | ACHN renal 77.4% | CAKI-1 renal 83.9% | A498 renal 78.7% | CCRF-CEM leukemia 23.2% | MOLT-4 leukemia 23.6% | OVCAR-8 ovarian 83.1% | OVCAR-5 ovarian 90.1% | OVCAR-4 ovarian 45.1% | SK-OV-3 ovarian 103% | IGROV1 ovarian 90.1% | OVCAR-3 ovarian 88.8% | HS 578T breast 92.5% | NCI/ADR-RES ovarian 86.6%

COc1cc(C2=NN(c3ccc(S(N)(=O)=O)cc3)C(c3ccc(Cl)cc3)C2)cc(OC)c1OC (centres undefined)
active: RPMI-8226 leukemia -5.03%
inactive: SK-MEL-2 melanoma 66.9% | SN12C renal 51% | UO-31 renal 23.2% | TK-10 renal 45.9% | ACHN renal 46.5% | CAKI-1 renal 53.3% | A498 renal 35.4% | CCRF-CEM leukemia 20.7% | MOLT-4 leukemia 16.6% | SR leukemia 17.5% | OVCAR-8 ovarian 40% | OVCAR-5 ovarian 77.5% | OVCAR-4 ovarian 42.4% | SK-OV-3 ovarian 77.9% | IGROV1 ovarian 60.9% | OVCAR-3 ovarian 47.1% | HS 578T breast 58.4%

COc1cc2nc(N3CCC[C@H](NC4=CC(=O)c5ccccc5C4=O)C3)nc(N)c2cc1OC
active: UO-31 renal -76.1% | TK-10 renal -72.6% | ACHN renal -100% | CAKI-1 renal -56.6% | CCRF-CEM leukemia -23.5% | MOLT-4 leukemia -41.3% | SR leukemia -20.1% | RPMI-8226 leukemia -50.1% | OVCAR-8 ovarian -57.2% | OVCAR-4 ovarian -88% | IGROV1 ovarian -81.6% | OVCAR-3 ovarian -57.7% | HS 578T breast -49.1%
inactive: SK-MEL-2 melanoma 111% | SN12C renal 65.4% | A498 renal 93% | OVCAR-5 ovarian 125% | SK-OV-3 ovarian 116% | NCI/ADR-RES ovarian 29.4%

COc1ccc(Nc2nc(NCCNc3ccnc4cc(Cl)ccc34)nc(N3CCOCC3)n2)cc1
inactive: SK-MEL-2 melanoma 78.8% | SN12C renal 61.4% | UO-31 renal 45.3% | TK-10 renal 103% | ACHN renal 63.2% | CAKI-1 renal 80.2% | CCRF-CEM leukemia 56.4% | MOLT-4 leukemia 35.6% | RPMI-8226 leukemia 45.9% | OVCAR-8 ovarian 71.4% | OVCAR-5 ovarian 130% | OVCAR-4 ovarian 81.3% | SK-OV-3 ovarian 100% | IGROV1 ovarian 72.8% | OVCAR-3 ovarian 73.4% | HS 578T breast 66.3% | NCI/ADR-RES ovarian 76.2%
active: A498 renal -17.7% | SR leukemia 7.72%

CCCCCCCCCCCCSC1=CC(=O)C=CC1=O
inactive: SK-MEL-2 melanoma 90.1% | SN12C renal 55.1% | UO-31 renal 52.8% | TK-10 renal 118% | ACHN renal 81% | CAKI-1 renal 52.6% | A498 renal 107% | SR leukemia 71.5% | OVCAR-8 ovarian 35.1% | OVCAR-5 ovarian 89.7% | OVCAR-4 ovarian 57.1% | SK-OV-3 ovarian 82.3% | OVCAR-3 ovarian 73.2% | HS 578T breast 63.8% | NCI/ADR-RES ovarian 59.8%
active: CCRF-CEM leukemia -10% | MOLT-4 leukemia -0.985% | RPMI-8226 leukemia -8.18% | IGROV1 ovarian -26.6%

COc1cccc(OC(=O)c2ccccc2)c1OC(=O)c1ccccc1
inactive: SK-MEL-2 melanoma 57.6% | EKVX NSCLC 95.4% | SN12C renal 76.7% | TK-10 renal 87.7% | ACHN renal 98.3% | CAKI-1 renal 75.2% | A498 renal 88.9% | CCRF-CEM leukemia 87.6% | MOLT-4 leukemia 79.5% | RPMI-8226 leukemia 68.6% | OVCAR-8 ovarian 91.6% | OVCAR-5 ovarian 99.4% | OVCAR-4 ovarian 100% | SK-OV-3 ovarian 90.4% | OVCAR-3 ovarian 68.5% | HS 578T breast 86.9%
active: NCI/ADR-RES ovarian 9.73%
